This excerpt belongs to a sample that is enriched for hits.
Algae TAG accum: inducers of TAG accumulation in Chlamydomonas, primary screen, qHTS, Chlamydomonas reinhardtii | Nile Red fluorescence, 72 h | calls only at 10 µM (by protocol) | actives 0.84% (n = 44,000); call rule not given here;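 further: hits raise Nile Red signal meaning more stored TAG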
* = called active by the depositor; i = inactive; + = active, no number.

SMILES | Algae TAG accum
CCCN1CCC(N2CCN(c3ccc([N+](=O)[O-])cc3)CC2)CC1 | i
C=CCN1C(=O)C(=O)c2cc(Br)ccc21 | +
Cc1cc(Br)ccc1OCCCN1CCCC1 | i
CC(C)(C)N1C(=O)C2C3C=CC(C2C1=O)C1C(=O)N(C(C)(C)C)C(=O)C31 (stereo not drawn) | i
O=C(C1CCN(CC2CC=CCC2)CC1)N1CCN(Cc2ccc3c(c2)OCO3)CC1 (stereo not drawn) | i
O=C(Nc1ccccc1C(=O)NCc1ccccc1)c1ccccc1F | i
O=C(Nc1ccccc1Cl)c1cccc(Cl)c1Cl | i
O=C(CCC1CCCC1)N1CCN(C(=O)c2ccccc2)CC1 | i
C=CCOc1ccc(C(O)=C2C(=O)C(=O)N(CCCn3ccnc3)C2c2cccs2)cc1 (stereo not drawn) | i
CSc1nc2ccccc2c(=O)n1Cc1ccccc1 | i
COc1cccc(CN2CCN(C(=O)c3cc(OC)c(OC)c(OC)c3)CC2)c1OC | +
Cc1c(C(=O)Nc2ccc(F)c(F)c2)cccc1[N+](=O)[O-] | +
Brc1cccc(OCCN2CCOCC2)c1 | i
C=CCSc1nnc(-c2ccccc2N)c(=O)[nH]1 | i
COc1ccc(Cl)cc1NC(=O)Cc1ccccc1[N+](=O)[O-] | i
CCCC(=O)Nc1ccc(NC(=O)c2ccc(Br)cc2)cc1 | i
COc1cccc(OCCCOc2ccc(C)cc2[N+](=O)[O-])c1 | i
CCOC(=O)N1CCN(Cc2cccc(F)c2)CC1 | i
Cc1ccccc1OCCOC(=O)Nc1ccccc1 | i
COc1ccc(OCCCN2CCCCC2)cc1 | +
O=C(Nc1ccc(Br)cc1)c1ccccc1Cl | +
c1coc(CN2CCN(C3CC4CCC3C4)CC2)c1 (stereo not drawn) | i
O=C(CN1CCCCC1)NC12CC3CC(CC(C3)C1)C2 | +
CCOc1ccc(CN(C)C2CCN(C)CC2)cc1 | i
C=CCc1cc(C)ccc1OCCOCCN1CCOCC1 | i
SMILES | Algae TAG accum
O=S(=O)(c1ccc(F)cc1)N1CCN(c2ccccc2)CC1 | i
O=[N+]([O-])c1ccc(S(=O)(=O)N2CCN(Cc3cc(Br)ccc3O)CC2)cc1 | i
CNCC(=O)NCC12CC3CC(CC(C3)C1)C2 | i
Cc1cc(C)c(S(=O)(=O)N2CCN(c3ccccc3)CC2)cc1Br | i
OC1CCN(CC2CC3C=CC2C3)CC1 (stereo not drawn) | i
Cc1cccc(OCCCCN2CCCCC2)c1 | i
CN(C)c1nc(Oc2ccc(C=O)cc2)nc(N(C)C)n1 | i
Cc1ccc(CN2CCC(C(=O)N3CCN(c4ccccc4F)CC3)CC2)cc1 | i
Cc1ccc(-c2csc(/C(C#N)=C/Nc3ccc([N+](=O)[O-])cc3)n2)cc1 | i
Cc1ccc(S(=O)(=O)n2cccn2)cc1 | +
O=Cc1c(Sc2ccc(Cl)cc2)nc2ccccn2c1=O | i
Cc1nc2nc(N)[nH]n2c(=O)c1Cc1ccccc1 | i
O=C(O)c1ccncc1C(=O)O | i
Brc1ccc2ncnc(N3CCN(Cc4ccccc4)CC3)c2c1 | +
COc1ccc(Cc2[nH]n3c(=O)cc(-c4ccc([N+](=O)[O-])cc4)nc3c2-c2ccccc2)cc1 | i
COc1cc(/C=C2\C(C)=C([N+](=O)[O-])CS2(=O)=O)ccc1O | i
O=[N+]([O-])c1cccc(CN2CCN(C3CC4CCC3C4)CC2)c1 (stereo not drawn) | i
CCS(=O)(=O)N1CCN(CC2CC3C=CC2C3)CC1 (stereo not drawn) | i
Cc1occc1C(=O)Nc1ccc(Cl)cc1 | i
CN(C)C1=C(Nc2cccc(Cl)c2)C(=O)c2ccccc2C1=O | i
COc1cc(C(=O)Nc2cccc(C(=O)c3ccc(C)c(C)c3)c2)cc(OC)c1OC | +
C/C(=C\c1ccccc1)CN1CCN(C)CC1 | +
CC(C)NC(=O)c1ccccc1NC(=O)c1ccc(Cl)cc1 | +
CCOc1ccccc1NC(=O)CCCc1ccccc1 | i
CC(=O)Nc1ccc(NC(=O)COc2ccc(C)c(C)c2)cc1 | i
SMILES | Algae TAG accum
Clc1ccc(OCCn2ccnc2)c(Cl)c1 | i
CCn1c(SCC(=O)Nc2ccc(C)cc2)nnc1-c1ccc(Cl)c(Cl)c1 | i
CC(C)c1ccc(OCCOCCN2CCN(C)CC2)cc1 | i
Cc1cc(C)c(S(=O)(=O)N2CCN(C)CC2)cc1Br | +
CC(C)c1ccc(CN(C)C2CCN(C)CC2)cc1 | i
Cc1ccccc1C(=O)NCCN(C)C | i
N#CSCCCCOc1ccc(Br)cc1 | i
Cc1ccc([N+](=O)[O-])cc1NC(=O)CCC1CCCCC1 | i
CN1CCN(CCCc2ccccc2)CC1 | i
COc1ccc(C(=O)Nc2ccc(NC(=O)c3ccccc3)cc2)cc1[N+](=O)[O-] | i
COc1ccc(C(=O)N2CCN(c3ccc(F)cc3)CC2)cc1[N+](=O)[O-] | i
O=C(Nc1ccc(I)cc1C(=O)NCCCCO)c1ccc(F)cc1 | i
Cc1ccc(C(O)=C2C(=O)C(=O)N(CCCN(C)C)C2c2cccnc2)cc1 (stereo not drawn) | i
Cc1ccc(NC(=O)c2ccc(Cl)cc2)c(C)c1 | i
Cc1ccc(C(=O)N2CCC(C(=O)O)CC2)cc1 | i
CN1CCC(N(C)Cc2cccc([N+](=O)[O-])c2)CC1 | i
O=C(NCc1ccccn1)c1cc(-c2ccc3c(c2)OCO3)nc2ccccc12 | i
COCCNS(=O)(=O)c1cc(Cl)ccc1OC | +
Cc1cc(C(C)(C)C)ccc1OCCN1CCOCC1 | i
O=[N+]([O-])c1ccccc1S(=O)(=O)N1CCN(c2ccc(F)cc2)CC1 | i
CCN(CC)C(=O)CCc1ccccc1 | i
CC(C)NC(=O)c1ccccc1NS(=O)(=O)c1ccccc1[N+](=O)[O-] | i
C1=CC2CC1CC2CN1CCN(Cc2ccco2)CC1 (stereo not drawn) | +
COc1cccc(CN2CCN(Cc3cc(OC)c(OC)c(OC)c3)CC2)c1OC | i
O=C1CC(N2CCC(C(O)(c3ccccc3)c3ccccc3)CC2)C(=O)N1c1ccc(F)cc1 (stereo not drawn) | +
SMILES | Algae TAG accum
O=[N+]([O-])c1ccccc1S(=O)(=O)N1CCN(Cc2ccccn2)CC1 | i
CC1CN(c2nc(-c3ccc([N+](=O)[O-])cc3)cs2)CC(C)O1 (stereo not drawn) | i
COc1cccc(N2CCN(Cc3ccco3)CC2)c1 | i
O=C(CSc1nc2ccccc2s1)NC1CCCCC1 | i
NCc1ccc(C(=O)NN)cc1 | i
CC1CCCN(C2CCN(S(=O)(=O)c3ccc(F)cc3)CC2)C1 (stereo not drawn) | +
O=C(Nc1cccc([N+](=O)[O-])c1)c1ccccc1Cl | i
COc1ccc(CCN=C2CCc3ccccc3N2)cc1OC | i
Cc1ccc(N(CC(=O)Nc2ccc(S(=O)(=O)Nc3ccccc3)cc2)S(C)(=O)=O)cc1 | i
O=[N+]([O-])c1ccccc1OCCCN1CCOCC1 | i
CCOc1ccc(NC(=O)C2=C(C)NC(=O)NC2c2ccc(O)cc2)cc1 (stereo not drawn) | i
C=CCn1c(SCC(=O)NCCc2ccccc2)nnc1-c1ccc(Cl)cc1Cl | +
O=C(COc1ccc(Cl)cc1)Nc1ccc(Br)cc1 | i
O=C(Nc1ccc(F)c(F)c1)c1ccc2c(c1)OCO2 | i
O=S(=O)(c1ccc(F)cc1)N1CCN(c2cccc(Cl)c2)CC1 | i
O=C(Nc1ccc(Cl)cc1)c1ccccc1Br | i
Cc1cc(C)c(OCCCCN2CCNCC2)c(C)c1 | +
O=C(NCC(O)c1ccccc1)c1ccc(Cl)cc1 (stereo not drawn) | i
COCC(=O)Nc1ccc(I)cc1 | i
O=C(CSc1nc2ccccc2c(=O)n1C1CCCC1)c1ccc(Cl)cc1 | i
Cn1c(SCC(=O)NCc2ccccc2)nnc1-c1ccc(C(C)(C)C)cc1 | +

High-throughput results as filed in PubChem.
